Several values for one entry are separate records, joined by “and”; a condition that tells them apart may be missing. Equal values may be shown once. Activity calls are given as the source filed them. Calls follow the shape of the full dose curve.
Biological target: Estrogen receptor (Homo sapiens) (UniProt P03372)
Experiment: qHTS assay to identify small molecule agonists of the estrogen receptor alpha (ER-alpha) signaling pathway in the presence of an antagonist (AID 1259383); also: nearly all actives have a fitted effect of over 15% in size; as to activation: top concentration of the series differs between compounds
Details: VM7Luc4E2 cells, ERE-luciferase, +ICI-182,780, 22 h; series mostly up to 92.4 µM; activation: at the top concentration
In short: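 ER-alpha agonism measured under antagonist challenge: 10.0nM ICI-182,780 (final) plus compound, 15 concentrations, 22hr, VM7Luc4E2 ERE-luciferase cells. Read by luminescence.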
% is scaled to controls: 0 for no effect and ±100 for the full control effect; potency is read from the fitted curve at half-maximal effect.

Estrogen receptor (Homo sapiens), sequence (P03372 whole entry, looked up): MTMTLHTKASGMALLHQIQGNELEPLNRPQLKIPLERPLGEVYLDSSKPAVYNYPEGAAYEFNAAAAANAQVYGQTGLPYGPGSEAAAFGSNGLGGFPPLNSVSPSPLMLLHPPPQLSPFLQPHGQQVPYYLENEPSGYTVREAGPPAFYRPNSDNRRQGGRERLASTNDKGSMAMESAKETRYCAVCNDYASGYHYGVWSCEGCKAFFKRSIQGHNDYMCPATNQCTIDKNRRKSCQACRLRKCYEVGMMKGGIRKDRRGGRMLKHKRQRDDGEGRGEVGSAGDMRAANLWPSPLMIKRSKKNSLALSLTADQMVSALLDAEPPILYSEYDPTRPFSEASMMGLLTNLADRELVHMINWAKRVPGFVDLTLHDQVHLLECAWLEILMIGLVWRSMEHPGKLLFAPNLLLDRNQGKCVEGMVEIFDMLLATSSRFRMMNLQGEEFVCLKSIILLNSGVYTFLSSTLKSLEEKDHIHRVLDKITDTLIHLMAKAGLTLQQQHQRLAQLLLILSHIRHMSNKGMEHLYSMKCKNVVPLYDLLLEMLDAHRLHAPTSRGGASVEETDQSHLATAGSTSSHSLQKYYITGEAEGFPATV

| SMILES | activation | Potency |
| --- | --- | --- |
| CC[N+]1(CC)CCC(OC(=O)C(O)(c2ccccc2)c2ccccc2)C1 (configuration not stated) | -0.724% [at 42.5 µM] (inactive) |  |
| CCCCN(CCCC)C(=S)[S-].CCCCN(CCCC)C(=S)[S-].[Ni+2] | 1.17% [at 42.5 µM] (inactive) |  |
| N#Cc1sc2c(=O)c3ccccc3c(=O)c=2sc1C#N | -16.1% (inactive) |  |
| CC(=O)[O][Sn]([c]1ccccc1)([c]1ccccc1)[c]1ccccc1 | -15.1% (inactive) |  |
| C[C@]12C/C(=C/O)C(=O)C[C@@H]1CC[C@@H]1[C@@H]2CC[C@@]2(C)[C@H]1CC[C@]2(C)O |  | 8.71 µM (active) and 21.1 µM (active) |
| O=C(CCCCl)c1ccc(F)cc1 | 6.54% [at 42.5 µM] (inactive) |  |
| Cc1c([N+](=O)[O-])c(C)c([N+](=O)[O-])c(C(C)(C)C)c1[N+](=O)[O-] | -2.56% (inactive) |  |
| CC(C)NCC(O)c1ccccc1Cl (configuration not stated) | -1.06% [at 42.5 µM] (inactive) |  |
| Cc1ccccc1OP(=O)(Oc1ccccc1C)Oc1ccccc1C | 3.38% (inactive) |  |
| COP(=S)(OC)Oc1nc(Cl)c(Cl)cc1Cl | 0.354% (inactive) |  |
| Oc1ccc(Cl)c(Cl)c1 | 6.05% (inactive) |  |
| CC1=C2C[C@H]3[C@@H](CC=C4C[C@@H](O)CC[C@@]43C)[C@@H]2CC[C@]12O[C@@H]1C[C@H](C)CN[C@H]1[C@H]2C | -0.637% [at 42.5 µM] (inactive) |  |
| CCOP(=O)(Sc1ccccc1)Sc1ccccc1 | 0.878% (inactive) |  |
| CCCCC(CC)COC(=O)c1ccccc1C(=O)OCC(CC)CCCC (configuration not stated) |  | 27.3 µM (active) |
| CN1CCc2cc(Cl)c(O)cc2[C@H]2c3ccccc3CC[C@@H]21 | -1.69% [at 42.5 µM] (inactive) |  |
| O=c1c2ccccc2c(=O)c2c1cc(Cl)c1[nH]c3c([nH]c12)c(Cl)cc1c(=O)c2ccccc2c(=O)c13 | -1.69% (inactive) |  |
| O=C(O)[C@H](O)[C@@H](O)C(=O)O | -0.079% (inactive) |  |

Source: PubChem BioAssay (Tox21)
